# Laboratory results published in the supplement of paper PMC13380429.
# Columns and labels:
# [1] = system: Vero E6 infected with SARS-CoV-2; experiment: morphology score (similarity to uninfected cells); higher = more like uninfected cells; conditions: 24 h
# [2] = system: Vero E6 infected with SARS-CoV-2; experiment: SARS-CoV-2 infection rate relative to infected DMSO; higher = more infection, active = 60 or less; conditions: 24 h
SMILES,morphology score [1],SARS-CoV-2 infection rate [2]
CO[C@@H]1[C@H](N(C)C(=O)c2ccccc2)C[C@H]2O[C@]1(C)n1c3ccccc3c3c4c(c5c6ccccc6n2c5c31)C(=O)NC4 [midostaurin] (10 µM),-0.108,110% (inactive)
CC(=O)SC[C@@H](Cc1ccccc1)C(=O)NCC(=O)OCc1ccccc1 (racemic) [racecadotril] (10 µM),0.0461,110% (inactive)
"c1ccc(C[C@H](c2ccccc2)N2CCCCC2)cc1 (racemic) [1-(1,2-diphenylethyl)piperidine-(+/-)] (10 µM)",0.349,69% (inactive)
OCc1cccnc1 [nicotinyl-alcohol-tartrate] (10 µM),-0.13,118% (inactive)
Cc1cc(C)c(N)c(C#Cc2cccc(F)c2)n1 (10 µM),0.221,97.5% (inactive)
C[C@@H]1CN(Cc2ccc(F)cc2)[C@@H](C)CN1C(=O)c1cc2c(C(=O)C(=O)N(C)C)cn(C)c2cc1Cl [talmapimod] (10 µM),0.103,88.5% (inactive)
COc1ccc(Cl)c(Nc2ncnc3cc(OCC4CCN(C)CC4)c(OC)cc23)c1 (10 µM),-0.108,114% (inactive)
CCO[C@@H]1OC(=O)C[C@@H]1NC(=O)[C@@H]1CCCN1C(=O)[C@@H](NC(=O)c1ccc(N)c(Cl)c1)C(C)(C)C (10 µM),0.0386,116% (inactive)
O=C(O)CCCC[C@@H]1SC[C@@H]2NC(=O)N[C@@H]21 [biotin] (10 µM),-0.0202,108% (inactive)
CC[C@H](CC[C@@H](C)[C@H]1CC[C@H]2[C@@H]3CC=C4C[C@@H](O)CC[C@]4(C)[C@H]3CC[C@]12C)C(C)C [beta-Sitosterol] (10 µM),0.119,99% (inactive)
Oc1ccc2c3c1O[C@H]1[C@@H](O)CC[C@@]4(O)[C@@H](C2)N(CC2CCC2)CC[C@]314 [nalbuphine] (10 µM),-0.0532,114% (inactive)
COC(=O)C1=C(C)NC(C)=C(C(=O)OC/C=C/c2ccccc2)C1c1cccc([N+](=O)[O-])c1 (stereo not drawn) [pranidipine] (10 µM),-0.0636,107% (inactive)
N#C[C@@H]1CCCN1C(=O)CNC12CC3CC(CC(O)(C3)C1)C2 [vildagliptin] (10 µM),0.00182,91% (inactive)
CCCCC(=O)N(Cc1ccc(-c2ccccc2-c2nnn[nH]2)cc1)[C@H](C(=O)O)C(C)C [valsartan] (10 µM),0.00713,98.5% (inactive)
Nc1nc(OCC2CCCCC2)c2nc[nH]c2n1 (10 µM),0.0911,90.5% (inactive)
COc1cc(Nc2c(C#N)cnc3cc(OCCCN4CCN(C)CC4)c(OC)cc23)c(Cl)cc1Cl [bosutinib] (10 µM),0.00987,96.5% (inactive)
CNC(=O)c1ccc2c(c1)CCO[C@H]2CCN1CCN(c2ccc(C(N)=O)cc2)CC1 (10 µM),0.0173,106% (inactive)
Nc1nc(NC[C@H]2CC[C@H](CNS(=O)(=O)c3cccc4ccccc34)CC2)nc2ccccc12 (0.833333 µM),-0.0427,93.5% (inactive)
O=C(O)c1cccnc1Nc1cccc(C(F)(F)F)c1 [niflumic-acid] (10 µM),0.127,104% (inactive)
COc1c(O)cc2c(c1O)[C@@H]1O[C@H](CO)[C@@H](O)[C@H](O)[C@H]1OC2=O [bergenin] (10 µM),0.087,96% (inactive)

SMILES,morphology score [1],SARS-CoV-2 infection rate [2]
CCOC(=O)c1ccc(-n2cc(Cc3cnc(OCC)nc3)c(=O)nc2SCc2ccc(F)cc2)cc1 (10 µM),0.18,90.5% (inactive)
Cc1nn(C)c2c1C(c1cccc(Cl)c1)=NCCN2 [zometapine] (10 µM),0.136,104% (inactive)
Cc1[nH]c(/C=C2\C(=O)Nc3ccc(S(=O)(=O)N(C)c4cccc(Cl)c4)cc32)c(C)c1C(=O)N1CCN(C)CC1 (10 µM),0.493,104% (inactive)
Cc1c[nH]c2ncnc(N3CCC(CN)(C(=O)Nc4cccc(OC(=O)N(C)C)c4)CC3)c12 (10 µM),0.156,94% (inactive)
C[C@H](CCC(=O)NCCS(=O)(=O)O)[C@H]1CC[C@H]2[C@@H]3[C@H](O)C[C@@H]4C[C@H](O)CC[C@]4(C)[C@H]3C[C@H](O)[C@]12C [taurocholate] (10 µM),-0.0884,116% (inactive)
O=C(Nc1ccccc1)Nc1ccc(-c2ccc(C(=O)[C@@H]3CCC[C@@H]3C(=O)O)cc2)cc1 (10 µM),0.202,102% (inactive)
COc1cc2c(Nc3ccc(NC(=O)c4ccccc4)cc3)ncnc2cc1OCCCN1CCOCC1 (10 µM),-0.13,108% (inactive)
CC(C)c1cc(CNc2nc(Nc3cc(C4CC4)[nH]n3)cc(N3CCN(C)CC3)n2)on1 (10 µM),-0.0949,112% (inactive)
OC[C@H]1O[C@@H](c2ccc(Cl)c(Cc3ccc(O[C@H]4CCOC4)cc3)c2)[C@H](O)[C@@H](O)[C@@H]1O [empagliflozin] (10 µM),-0.159,106% (inactive)
CC(=O)c1ccc2c(c1)[C@H](NC(=O)c1ccc(F)c(Cl)c1)[C@H](O)C(C)(C)O2 [tonabersat] (10 µM),0.372,94.5% (inactive)
COc1ccc(-c2oc3cc(OC)ccc3c2C(=O)c2ccc(C#N)cc2)cc1 (10 µM),0.111,97% (inactive)
CCOc1ccc2nc(S(N)(=O)=O)sc2c1 [ethoxzolamide] (10 µM),0.205,97.5% (inactive)
COc1ccc(CNC(=O)/C=C/c2ccc3[nH]cc(CCN(C)C)c3c2)cc1 (10 µM),0.155,88.5% (inactive)
"Cc1cc(C)cc(C(=O)O[C@H]2C[C@H]3CC[C@@H](C2)N3C)c1 [tropanyl-3,5-dimethylbenzoate] (10 µM)",0.23,90% (inactive)
CC(=C(CCO)SSCC1CCCO1)N(C=O)Cc1cnc(C)nc1N (stereo in doubt) [fursultiamine] (10 µM),0.0723,110% (inactive)
C[n+]1c2cc(N)ccc2cc2ccc(N)cc21 [acriflavinium] (0.833333 µM),0.0932,98.5% (inactive)
Cc1ncc([N+](=O)[O-])n1CC(C)O (stereo not drawn) [secnidazole] (10 µM),0.17,99% (inactive)
O=C(O)c1nc(=O)[nH]c(=O)[nH]1 [oxonic-acid] (10 µM),-0.0587,115% (inactive)
CC(=O)[C@H]1CC[C@H]2[C@@H]3CC[C@H]4C[C@H](O)CC[C@]4(C)[C@H]3C(=O)C[C@]12C [alfaxalone] (10 µM),-0.0143,112% (inactive)
Cc1nc(C)c(-c2ccc(C3CCC(CC(=O)O)CC3)cc2)nc1C(N)=O (stereo not drawn) (10 µM),0.134,89.5% (inactive)

SMILES,morphology score [1],SARS-CoV-2 infection rate [2]
CN1C(=O)c2c(nn(Cc3ccc(-c4cccc(F)n4)cc3)c2Nc2ccccc2)N2C1=N[C@@H]1CCC[C@@H]12 (10 µM),0.38,105% (inactive)
COc1cc(C(=O)NCc2ccc(OCCN(C)C)cc2)cc(OC)c1OC [trimethobenzamide] (10 µM),0.00196,110% (inactive)
COCCOc1cnc2ccn([C@H](C)c3nnc4c(F)cc(-c5cnn(C)c5)cn34)c(=O)c2c1 (10 µM),0.0816,105% (inactive)
O=S(=O)(O)c1cc(O)ccc1O [etamsylate] (10 µM),0.0853,94.5% (inactive)
Cc1ncc[nH]1 [2-methylimidazole] (10 µM),0.049,95% (inactive)
COc1cc2c(cc1OC)[C@@]13CCN4CC5=CCO[C@H]6CC(=O)N2[C@H]1[C@H]6[C@H]5C[C@H]43 [brucine] (10 µM),0.0385,105% (inactive)
CN1C(=O)N(C)C2C1N(C)C(=O)N2C (stereo not drawn) [mebicar] (10 µM),0.0884,107% (inactive)
C[C@@H](CN1CCC(n2c(=O)[nH]c3cc(Cl)ccc32)CC1)NC(=O)c1ccc2ccccc2c1 (10 µM),0.46,87% (inactive)
CC(C)(C)[C@]1(O)CCN2C[C@H]3c4ccccc4CCc4cccc(c43)[C@@H]2C1 [butaclamol] (10 µM),0.273,101% (inactive)
CC(C)CN(C[C@@H](O)[C@H](Cc1ccccc1)NC(=O)O[C@H]1CO[C@H]2OCC[C@H]21)S(=O)(=O)c1ccc(N)cc1 [darunavir] (10 µM),0.156,107% (inactive)
O=C(O)c1ccc(S(=O)(=O)N(Cl)Cl)cc1 [halazone] (10 µM),0.13,95% (inactive)
CCNCCCNCCCCNCCCNCC (0.833333 µM),0.312,80.5% (inactive)
CCCNC(=O)NS(=O)(=O)c1ccc(Cl)cc1 [chlorpropamide] (10 µM),0.266,79.5% (inactive)
Cc1ccc(-c2csc3ncnc(SCCC(=O)O)c23)cc1 (10 µM),0.15,103% (inactive)
c1cnc2cc3c(cc2n1)[C@@H]1CNC[C@H]3C1 [varenicline] (10 µM),-0.0409,101% (inactive)
COc1cc(N2CCN(C(C)=O)CC2)ccc1Nc1ncc(Cl)c(Nc2ccc(N3CCN(C(C)=O)CC3)cc2OC)n1 (10 µM),0.0828,114% (inactive)
O=C(CCBr)N1CCN(C(=O)CCBr)CC1 [pipobroman] (10 µM),0.23,98.5% (inactive)
C[C@@H]1Cc2c([nH]c3ccccc23)[C@@H](c2c(F)cc(/C=C/C(=O)O)cc2F)N1CC(C)(C)F (10 µM),-0.0686,105% (inactive)
CN1CCC(=C2c3ccccc3Sc3ccccc32)CC1 [pimethixene] (10 µM),0.373,85.5% (inactive)
